Among the data in the supplement of paper PMC10811239 are bioluminescence values, retold here.

The test deals with LEGO organoid PTN (PTEN-/-; TP53-/-; NF1-/-). As to the kind of experiment: bioluminescence (viable cell) signal fold change after vs before treatment, normalised to DMSO (ratio); higher = more tumour cell growth / less inhibition. To be noted: 10 µM; treatment time 6 days. As to the method: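 Luc2-labelled iPSC-derived glioblastoma-like organoids (LEGOs, genotypes PT = PTEN-/-;TP53-/-, PTCC = plus CDKN2A/B-/-, PTN = plus NF1-/-) were treated with 10 uM drug for 6 days (applied every other day) at 37 C. Bioluminescence imaging was done before treatment and 2 days after the last dose. BLI signals were normalised to the DMSO control on the same day and then to the pre-treatment signal (N=3).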
Regarding `NS(=O)(=O)c1cc2c(cc1Cl)N=CNS2(=O)=O` [Chlorothiazide], the bioluminescence came out at 1.33.

As for `CNC(=O)c1cc(Oc2ccc(NC(=O)Nc3ccc(Cl)c(C(F)(F)F)c3)cc2)ccn1.Cc1ccc(S(=O)(=O)O)cc1` [Sorafenib tosylate], the bioluminescence is 0.504.

Take `Cc1cnc(NC(=O)C2=C(O)c3ccccc3S(=O)(=O)N2C)s1` [Meloxicam]: the bioluminescence turned out to be 3.3.

Consider `S=c1nc[nH]c2nc[nH]c12` [Mercaptopurine], for which the bioluminescence is 0.946.

Regarding `CCCc1nc(C)c2c(=O)[nH]c(-c3cc(S(=O)(=O)N4CCN(CC)CC4)ccc3OCC)nn12` [Vardenafil], the bioluminescence was found to be 1.29.

Turning to `CN[C@H](CC(C)C)C(=O)N[C@H]1C(=O)N[C@@H](CC(N)=O)C(=O)N[C@H]2C(=O)N[C@H]3C(=O)N[C@H](C(=O)N[C@H](C(=O)O)c4cc(O)cc(O)c4-c4cc3ccc4O)[C@H](O)c3ccc(c(Cl)c3)Oc3cc2cc(c3O[C@@H]2O[C@H](CO)[C@@H](O)[C@H](O)[C@H]2O[C@H]2C[C@](C)(N)[C@H](O)[C@H](C)O2)Oc2ccc(cc2Cl)[C@H]1O` [Vancomycin], the bioluminescence came out at 0.868.

`CCCN(CCc1cccs1)[C@H]1CCc2c(O)cccc2C1` [Rotigotine]: the bioluminescence worked out at 1.77.

Turning to `CNC(=O)c1cc(Oc2ccc(NC(=O)Nc3ccc(Cl)c(C(F)(F)F)c3)cc2)ccn1` [Sorafenib], the bioluminescence came to 0.285.

In the case of `CC(=O)Oc1ccccc1C(=O)O` [Aspirin], the bioluminescence came out at 0.737.

Consider `Nc1ccn([C@@H]2O[C@H](CO)[C@@H](O)[C@@H]2O)c(=O)n1` [Cytarabine], for which the bioluminescence came to 0.51.

For the molecule `CC[C@@H]1/C=C(\C)C[C@H](C)C[C@H](OC)[C@H]2O[C@@](O)(C(=O)C(=O)N3CCCC[C@H]3C(=O)O[C@H](/C(C)=C/[C@@H]3CC[C@H](Cl)[C@H](OC)C3)[C@H](C)[C@@H](O)CC1=O)[C@H](C)C[C@@H]2OC` [Pimecrolimus], the bioluminescence is 0.347.

On to `CN1CCN(C2=Nc3cc(Cl)ccc3Nc3ccccc32)CC1` [Clozapine], for which the bioluminescence stood at 0.617.

`CC1=NN(c2ccccc2)C(=O)C1` [Edaravone]: the bioluminescence was found to be 1.12.

Consider `O=C(CCCCCCC(=O)Nc1ccccc1)NO` [Vorinostat], for which the bioluminescence came out at 0.384.

Regarding `CCN(CC)CC(=O)Nc1c(C)cccc1C.Cl` [Lidocaine hydrochloride], the bioluminescence was 1.08.

For the molecule `Clc1ccc(COC(Cn2ccnc2)c2ccc(Cl)cc2Cl)c(Cl)c1.O=[N+]([O-])O` (stereo unspecified) [Miconazole nitrate], the bioluminescence was 1.21.

As for `CC(C)NCC(O)COc1cccc2ccccc12.Cl` (stereo unspecified) [Propranolol hydrochloride], the bioluminescence amounted to 1.25.

Turning to `CCOc1nc2cccc(C(=O)O)c2n1Cc1ccc(-c2ccccc2-c2nn[nH]n2)cc1` [Candesartan], the bioluminescence was 2.99.

Turning to `CC(=O)OCC(=O)[C@@]1(O)[C@H](C)C[C@H]2[C@@H]3CCC4=CC(=O)C=C[C@]4(C)[C@@]3(F)[C@@H](O)C[C@@]21C` [Dexamethason acetate], the bioluminescence was 1.53.

In the case of `Cc1cccc(N(C)C(=S)Oc2ccc3ccccc3c2)c1` [Tolnaftate], the bioluminescence was 1.31.

As for `NCCS(=O)(=O)O` [Taurine], the bioluminescence was 0.673.
